HT1080-NT tox: qHTS for induction of synthetic lethality in tumor cells producing 2HG: qHTS for the HT-1080-NT fibrosarcoma cell line. Potency, µM (titrated, usually from 46.1 µM), for inactives: at the highest dose activity, negative = less viability, actives largely listed as cytotoxic. HT-1080-NT fibrosarcoma viability, CellTiter-Glo ATP luminescence, 48 h. 360,000 compounds, 1.6% hits. AID 686970, 2013;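 note: NT is the 2HG producing partner of a matched IDH1 knockdown line; potency is the fitted concentration of half-maximal effect; 0% = DMSO-treated cells and -100% = media-only wells without cells; nearly all actives have a fitted effect of over 55% in size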
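Compounds were tested in concentration-response format on HT-1080-NT cells for 48 hours at 37 degrees C. Cell viability came from CellTiter-Glo luminescence; curves were classified by r2, response magnitude and activity.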
DT40 TDP1 CPT: qHTS for Inhibitors of human tyrosyl-DNA phosphodiesterase 1 (TDP1): qHTS in cells in presence of CPT; 420,000 compounds, 12% hits; chicken DT40 Tdp1-/-;hTDP1 cells + 20 nM CPT, ATP luminescence, 48 h; AID 686979, 2013; Potency, µM (highest dose often 46.2 µM), for the others: top-dose activity change, negative = growth inhibition, hits mostly inhibitors; note: potency is the fitted concentration of half-maximal effect; nearly all actives have a fitted effect of over 55% in size
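Cell growth measured by CellTiter-Glo luminescence after a minimum 48 h, 37 C compound exposure with 20 nM CPT in Tdp1-knockout DT40 cells stably expressing hTDP1, seeded 400/well; qHTS titration format.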
TDP1 cell noCPT: qHTS for Inhibitors of human tyrosyl-DNA phosphodiesterase 1 (TDP1): qHTS in cells in absence of CPT; DT40 Tdp1-/- hTDP1 cells, no CPT, ATP luminescence, 48 h; Potency, µM (top dose mostly 46.2 µM), without a hit: at the highest dose activity change, negative = growth inhibition, most hits filed as inhibitors; 420,000 compounds, 15% hits; note: potency is the fitted concentration of half-maximal effect; nearly all actives have a fitted effect of over 55% in size
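Luminescent ATP content (CellTiter-Glo) served as the growth readout. Knockout chicken DT40 cells expressing human TDP1 were exposed to compounds without camptothecin for a minimum 48 hr at 37 °C.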
IL1B secr inh: qHTS for Inhibitors of Inflammasome Signaling: IL-1-beta AlphaLISA Primary Screen; THP-1 LPS/ATP IL-1B secretion, AlphaLISA, 16 h; active compounds read low; 360,000 compounds, 4.7% hits; AID 743279, 2014; activity change, % at 57.5 µM; in the data active = activity change below about -50%; inconclusive = mostly about -30% to -49%
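THP-1 cells pretreated 1 hr with compounds (up to 57.5 uM final), then stimulated with LPS (250 ng/mL final) plus ATP (1.25 mM final); secreted IL-1B measured by AlphaLISA after 16 hr, decreased signal indicating inhibition.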
HT1080 IDH1KD tx: qHTS for induction of synthetic lethality in tumor cells producing 2HG: qHTS for the HT-1080-IDH1KD cell line; Potency, µM (top dose mostly 46.1 µM), inactives show top-dose activity, negative = toxicity, most hits filed as cytotoxic; HT-1080 IDH1 knockdown viability, ATP luminescence, 48 h; 360,000 compounds, 2% hits;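 note: potency is the fitted concentration of half-maximal effect; 0% = DMSO wells and -100% = cell-free medium wells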
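CellTiter-Glo luminescence after 48 h compound exposure at 37 degrees C of IDH1-knockdown HT-1080 cells in 5% FBS RPMI. %Activity scaled between DMSO wells and cell-free media wells, with curves fitted and assigned curve classes.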
* marks the source's active call; other numbers are inactive results; ? = inconclusive; · = not tested or not shown. This is a sample that favours compounds with a hit; in the whole collection about 19% have one here. Unless noted, calls come from the whole dose curve; as a rule, active = well fitted curve in the direction sought with a large enough effect; inconclusive = small, poorly fitted or top-dose-only effect, or another doubt; inactive = no such curve, though single readings can be large; an effect the other way counts as inactive or inconclusive. Unless noted, % is set by controls: 0 for no effect and ±100 for the full control effect.

SMILES	HT1080-NT tox	DT40 TDP1 CPT	TDP1 cell noCPT	IL1B secr inh	HT1080 IDH1KD tx
CCc1ccc(CN(C)C(=O)c2cc(COc3ccc(OC)cc3Cl)on2)nc1	6.0%	?	29.1µM*	-14.0	9.7%
Cc1cc2nn(-c3cccc4ccccc34)nc2cc1NC(=O)c1cccs1	12.1%	23.1µM*	-72.4%	?	7.7%
Nc1ccc(CC(N)c2csc(Nc3cc(Oc4ccccc4)ncn3)n2)cc1 (stereo not given)	?	?	23.1µM*	-85.3*	?
Cn1nnnc1SCCCNCc1ccc(-c2ccc(Br)cc2)o1	·	20.6µM*	?	·	·
COCCNC(=S)Nc1ccc2nc(N3CCN(C)CC3)cc(C)c2c1	-0.2%	-11.7%	?	15.0	-3.0%
COc1cc(Cl)nn(-c2ccccc2)c1=O	8.6%	?	-10.8%	0.0	3.4%
COc1cccc(Cn2cnc3c(NS(=O)(=O)c4cccc(Cl)c4Cl)c(C)c(C)cc32)c1	-0.9%	20.6µM*	23.1µM*	?	-27.0%
CCN(CC)S(=O)(=O)c1ccc2c(c1)c(=O)c(C(=O)N1CCN(c3cccc(C)c3)C(C)C1)cn2C (stereo not given)	·	-25.9%	?	·	·
COc1ccc(CN(C(=O)c2oc3cc(C)ccc3c2C)C2CCS(=O)(=O)C2)cc1OC (stereo not given)	-14.1%	-4.6%	?	-22.7	0.0%
CC(C)(C)OC(=O)C[C@@H]1C/C=C\C[C@H](CC(=O)N(CCO)Cc2ccccc2)C(=O)N[C@@H](c2ccccc2)COC1=O	7.3%	?	?	-14.8	2.0%
COc1ccc(CCNC(=O)C(=O)NCC2CCCN2S(=O)(=O)c2ccccc2)cc1OC (stereo not given)	-10.3%	?	13µM*	-23.0	-16.6%
COc1ccc2nc(NC(=O)CSc3nnnn3C3CCCCC3)sc2c1	-1.3%	-4.1%	-24.7%	24.2	23.5%
Cn1c(N)c(C(=O)COC(=O)c2cc(S(=O)(=O)N3CCOCC3)ccc2F)c(=O)n(C)c1=O	?	5.4%	5.0%	-105.5*	?
Cc1nc(NCCCN2CCOCC2)c2cnn(-c3ccccc3)c2n1	-4.8%	-29.2%	-12.9%	-6.7	-18.9%
CCN1CC(CN(C)Cc2cn(-c3ccc(C)cc3)nc2-c2cccc(C)c2)CC1=O (stereo not given)	-23.8%	?	14.6µM*	-86.2*	-14.2%
Cc1ccc(Cn2nc(C)c(NC(=O)c3noc4c3CCCCC4)c2C)cc1	5.5%	-29.7%	?	1.4	0.0%
COc1cc(S(=O)(=O)N2CCOCC2)ccc1NC(=O)COC(=O)c1cc(OC)c(OC)c(OC)c1	1.7%	-17.7%	?	0.0	-9.8%
Cc1ccc(C(=O)Nc2ccc(-c3nc4ccccc4s3)c(O)c2)c(C)c1	·	10.3µM*	?	·	·
CC(=O)Oc1ccc(C#C/C=C2\c3ccccc3C(=O)N2c2ccccc2)cc1	-22.3%	23.1µM*	20.6µM*	-99.6*	-28.5%
COc1ccc(-n2cnc3cc(C(=O)NCCC4=CCCCC4)ccc32)cc1	·	18.4µM*	?	·	·
CSc1ccc(CN2CCC(n3nccc3NC(=O)C3CCOC3)CC2)cc1 (stereo not given)	3.9%	-9.3%	-11.1%	17.4	-0.5%
COc1ccccc1-c1nc(-c2ccccn2)no1	20.6µM*	13µM*	13µM*	6.6	23.1µM*
Cc1ccc2c(c1)cc(CN(Cc1ccc3c(c1)OCO3)C(=O)c1ccccc1)c1nnnn12	17.0%	?	20.6µM*	-26.4	15.1%
O=c1[nH]c(CSc2ncccn2)nc2c1cnn2-c1ccccc1	-1.5%	-26.3%	-19.7%	-1.5	1.3%
CCCC(=O)Nc1ccc(NC(=O)Cc2ccccc2)cn1	9.1%	-4.3%	0.7%	-11.5	-1.3%
SMILES	HT1080-NT tox	DT40 TDP1 CPT	TDP1 cell noCPT	IL1B secr inh	HT1080 IDH1KD tx
CCCCOCCCNC(=O)C[C@@H]1C[C@@]2(C(=O)OC)CC(C)(C)CC=C2N(Cc2cccc3ccccc23)C1=O	?	?	?	-5.1	20.6µM*
COc1ccc(-c2sc(Nc3ccccc3)n[n+]2-c2ccc(F)cc2)cc1Br	?	5.8µM*	18.4µM*	?	-23.8%
O=C1[C@H](Cc2ccccc2)NC/C=C\C[C@@H](c2ccco2)N1Cc1ccccc1	·	?	14.1µM*	·	·
CN(CC(=O)N1CCN(Cc2ccccc2)CC1)S(=O)(=O)c1cccc2nsnc12	-0.9%	-28.1%	?	15.1	5.2%
CCC(=O)NC(c1ccccc1)c1c(O)ccc2ccccc12 (stereo not given)	19.2%	-17.1%	0.8%	-6.6	20.6%
Cc1ccccc1N1CCN(C2CCCN(C(=O)CCn3cnnn3)C2)CC1 (stereo not given)	-5.4%	0.9%	-16.6%	-11.8	19.0%
CC(=O)c1c(C)[nH]c(C(=O)N2CCN(c3ccccn3)CC2)c1C	7.8%	-12.7%	-3.1%	61.8	4.3%
CCOC(=O)/C(C#N)=C1/C(=O)N(Cc2ccccc2)c2ccccc21	-3.5%	7.31µM*	5.17µM*	-11.9	-13.8%
CCC(=O)N1CCc2cc(S(=O)(=O)NC(CC(C)C)C(=O)Nc3cccc(C)c3C)ccc21 (stereo not given)	·	-19.7%	-20.4%	·	·
CC(C)C[C@@H](CO)N1CCN(Cc2ccc([N+](=O)[O-])cc2)CCC1=O	12.3%	?	?	2.8	7.9%
Cc1ccc(C)c(Cn2nnc3c(=O)[nH]c(C4CCCN(C(=O)C5CCC5)C4)nc32)c1 (stereo not given)	-8.6%	-4.2%	-12.3%	15.6	?
O=C(Nc1nc(-c2ccccn2)cs1)C1CCCC1	-5.7%	2.91µM*	5.17µM*	-71.3*	-25.4%
CCC1CCCCN1S(=O)(=O)c1ccc(NC(=O)c2cccs2)cc1 (stereo not given)	?	23.1µM*	16.4µM*	?	-29.5%
Nc1nc(-c2ccccn2)nc(N)c1Cc1c(F)cccc1Cl	-26.8%	1.84µM*	1.46µM*	18.3	?
Cc1cccc(C)c1NC(=O)C1(C)CN(S(C)(=O)=O)CC(=O)N1CCc1c[nH]c2ccccc12 (stereo not given)	-14.9%	14.8%	1.3%	-24.5	-7.9%

High-throughput results: PubChem BioAssay, National Center for Advancing Translational Sciences (NCATS)
